Several values for one entry are separate records, joined by “and”; a condition that tells them apart may be missing. Equal entries are not always repeated. Inconclusive results are not listed. Activity calls are given as the source filed them. Unless noted, calls come from the whole dose curve; as a rule, active = well fitted curve in the direction sought with a large enough effect; inconclusive = small, poorly fitted or top-dose-only effect, or another doubt; inactive = no such curve, though single readings can be large; an effect the other way counts as inactive or inconclusive.

Assay [1] is described as follows: MultiTox-Fluor Cytotoxicity Assay - LYMP1-001 - Live Cells (AID 947).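 Note: 0% = DMSO only and full inhibition = tetraoctylammonium bromide control.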
The nature of assay [2]: MultiTox-Fluor Cytotoxicity Assay - LYMP1-002 - Dead Cells (AID 960). Note: nearly all actives have a fitted effect of over 60% in size. Put shortly: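 LYMP1-002 cells 2500/well; 5 hr 37 C pre-incubation; compound 16 hr 37 C; MultiTox-Fluor reagent 60 min RT; dead-cell fluor Ex/Em 485/520. Norm. to DMSO (0%) vs 15 uM tetraoctylammonium bromide (100%); Hill AC50.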
A short description of assay [3]: Cell Viability - LYMP2-004 (AID 966).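 Note: cells exposed to compound for 24 h; plate controls were DMSO only for no effect and tetraoctylammonium bromide control for full effect; nearly all actives have a fitted effect of over 65% in size.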 The method in brief: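 Cells seeded 2500/well, rested 5 hr at 37 C, dosed across a concentration series, incubated 24 hr at 37 C, then CellTiter-Glo added for 30 min at room temperature and luminescence read. Hill fitting gave AC50.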
Assay [4] can be described thus: Cell Viability - LYMP1-002 - Assay at 24 hr (AID 993). Note: % is set by controls: 0 for no effect and ±100 for the full control effect. The method in brief:
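Cells plated 2500/well, 5 hr 37 C; compounds added, 24 hr 37 C; CellTiter-Glo added, 30 min RT; luminescence read. Tetraoctylammonium bromide positive control. Hill-equation AC50.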

The target in assay [5] is Thyroid hormone receptor beta (Homo sapiens) (UniProt P10828). Kind of assay: qHTS assay for small molecule agonists of thyroid hormone receptor beta signaling (AID 588545; calls by dose curve). Put shortly: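 In this cell-based screen, titrated compounds act on HEK 293 cells held in medium with 2% charcoal/dextran FBS, NEAA and pyruvate for 18 hrs at 37 C. Responses are expressed relative to T3 (10 nM) as 100% and basal DMSO as 0%.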

Assay [6] shares this target. Kind of assay: qHTS assay for small molecule antagonists of thyroid hormone receptor beta signaling (AID 588547; active = well fitted inhibition curve with a large enough effect in the signal ratio, with a control signal flat, not every such curve was filed as active; the % refers to the signal ratio;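 note: cells stimulated with 0.4 nM T3 agonist during compound exposure; series mostly up to about 77 µM; % is set by controls: 0 for no effect and ±100 for the full control effect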). The settings on record: TR-UAS-bla HEK293, beta-lactamase ratio, antagonist mode, 18 h. Put shortly:
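TR-UAS-bla GripTite HEK293 cells in 2% charcoal/dextran FBS medium were preincubated 4 h at 37 C, given compound (0.59 nM to 92 uM) plus 0.4 nM T3 (final) for 18 h, then CCF4 for 2 h at RT; Hill fit gave IC50.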
(In general: In qHTS, concentration-response curves come from the screen itself.)

Assay [7] concerns the target Voltage-gated inwardly rectifying potassium channel KCNH2 (Homo sapiens) (UniProt Q12809). Kind of assay: qHTS Assay for Small Molecule Inhibitors of the Human hERG Channel Activity (AID 588834).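 Note: top concentration of the series differs between compounds; % is set by controls: 0 for no effect and ±100 for the full control effect; lower thallium flux fluorescence means stronger hERG block; nearly all actives have a fitted effect of over 50% in size.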 The method in brief: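 Measured: FluxOR fluorescence after thallium stimulation in U2OS cells transduced with hERG by baculovirus. Compounds pre-incubated around 10 min; medium Opti-MEM with 2% FCS. AC50 from Hill equation.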

Assay [8] is described as follows: qHTS assay for small molecule activators of the p53 signaling pathway (AID 651743; active = well fitted activation curve with a large enough effect in the signal ratio, not every such curve was filed as active; the % refers to the signal ratio; note: series mostly up to about 92 µM; % of control where 0% means no effect). Conditions: HCT-116 p53RE-bla, beta-lactamase FRET ratio, 16 h; activation: stronger effect = higher value. The method in brief:
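Cell-based beta-lactamase reporter (p53 response elements, HCT-116 background). After a 5-hour preincubation, cells received compound for 16 hours at 37 C; substrate development ran 2 hours at room temperature.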

Assay [9] can be described thus: qHTS assay for small molecule disruptors of the mitochondrial membrane potential - 1 hr assay (AID 651754; calls by dose curve; note: % is set by controls: 0 for no effect and ±100 for the full control effect; nearly all actives have a fitted effect of over 35% in size). Put shortly: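 HepG2, 2,000 cells/well, overnight attachment; cpd or DMSO 1 hr, 37C/5% CO2; Mito-MPS dye 30 min, 37C; fluorescence monomer (490/535) and aggregate (540/590).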
Assay [10] in a line: qHTS assay for small molecule disruptors of the mitochondrial membrane potential - 5 hr assay (AID 651755; calls by dose curve; note: % is set by controls: 0 for no effect and ±100 for the full control effect; nearly all actives have a fitted effect of over 40% in size). Put shortly:
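HepG2 cells, attached overnight at 37C, were exposed to compound or DMSO for 5 hr at 37C, 5% CO2. Mito-MPS dye was then added for 30 min, and fluorescence read at 490/535 nm (monomers) and 540/590 nm (aggregates).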

Assay [11] has as its target Tumor necrosis factor (Homo sapiens) (UniProt P01375). Kind of assay: qHTS assay to identify small molecules that stimulate Tumor Necrosis Factor-alpha (TNF-alpha) secretion (AID 651757; active = well fitted curve in the direction sought with a large enough effect in the signal ratio; the % refers to the signal ratio; note: 0% is about no effect). Put shortly:
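Read-out is HTRF, a TR-FRET sandwich of cryptate- and XL665-labeled anti-TNF-alpha antibodies detecting cytokine secreted by THP-1 cells. Cells had been incubated with test compounds at 37 C for 17 hrs beforehand.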

Assay [12] in a line: qHTS assay for environmental chemicals that activate the Aryl hydrocarbon Receptor (AhR) signaling pathway (AID 651777). Note: % of control where 0% means no effect; nearly all actives have a fitted effect of over 15% in size. Conditions: 1A2-DRE human hepatoma cells, luciferase, 24 h; activation: stronger effect = higher value. The method in brief:
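Concentration–response screening used 1,200 1A2-DRE cells per well, 24 hr compound exposure (37 C, 5% CO2), and One-Glo luminescence as the AhR-driven CYP1A2 reporter signal.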

Assay [13] in a line: qHTS assay for small molecule agonists of the antioxidant response element (ARE) signaling pathway measured by Nrf2-dependant transcriptional activity (AID 720636; active = well fitted curve in the direction sought with a large enough effect in the repeat runs; an effect the other way counts as inactive or inconclusive;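 note: HepG2 cells with an ARE-driven luciferase reporter; % of control where 0% means no effect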). The method in brief: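 Attachment 6 hr at 37 C, then compound versus DMSO vehicle for 16 hr in ARE-luc HepG2 cells (1% dialyzed FBS); luminescence recorded 30 min after ONE-Glo addition at room temperature.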
A short description of assay [14]: qHTS assay for small molecule antagonists of the retinoid-related orphan receptor gamma (ROR-gamma) signaling pathway - cell viability counter screen (AID 720652; active = well fitted curve in the direction sought with a large enough effect in the repeat runs; an effect the other way counts as inactive or inconclusive;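 note: series mostly up to about 92 µM; compound exposure lasted 16 hr before ATP read; % is set by controls: 0 for no effect and ±100 for the full control effect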). Put shortly: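 Luminescence from CellTiter-Glo after 30 min at room temperature reported cellular ATP as the cytotoxicity measure. Cells were the CHO reporter line with doxycycline-induced ROR-gamma expression, exposed to compound for 16 hr at 37 C.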

In assay [15] the target is Nuclear receptor subfamily 1 group I member 2 (Rattus norvegicus) (UniProt Q9R1A7). Kind of assay: qHTS assay for small molecule activators of the rat pregnane X receptor (rPXR) signaling pathway (AID 651751; call rule not given here; note: 0% is about no effect). Conditions: rPXR reporter cells, luciferase (One-Glo), 24 h.
The nature of assay [16]: qHTS assay for small molecule activators of the human pregnane X receptor (PXR) signaling pathway (AID 720659; call rule not given here; note: 0% is about no effect).
The target of assay [17] is Cytochrome P450 3A4 (Homo sapiens) (UniProt P08684). Kind of assay: qHTS Assay for Inhibitors and Substrates of Cytochrome P450 3A4 (AID 884). Note: series mostly up to about 57 µM; % is set by controls: 0 for no effect and ±100 for the full control effect; nearly all actives have a fitted effect of over 50% in size. The method in brief:
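20 nM human CYP3A4 with 25 uM Luciferin-PPXE (at KM) in 200 mM KPO4, preincubated 10 min with compound; NADPH regeneration started a 60 min RT reaction. Luciferin detected by luminescence, normalized to 57 uM ketoconazole as full inhibition.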

The target in assay [18] is Peroxisome proliferator-activated receptor gamma (Homo sapiens) (UniProt P37231). Kind of assay: qHTS assay for small molecule agonists of peroxisome proliferator-activated receptor gamma signaling (AID 588536; active = well fitted curve in the direction sought with a large enough effect in the signal ratio, with a control signal flat, not every such curve was filed as active; the % refers to the signal ratio;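 note: 0% = DMSO basal wells and 100% = rosiglitazone at 2 µM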). The method in brief:
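Test agents, titrated, stimulated HEK293 UAS-bla cells overnight (16 h, 37 C). Substrate CCF4 was then added for two hours at room temperature before fluorescence reading.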

A short description of assay [19]: qHTS assay for small molecule agonists of retinoid X receptor alpha signaling (AID 588544; calls by dose curve;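 for activation: 0% = DMSO basal wells and 100% = reference agonist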). Conditions: HEK293T RXRa-UAS-bla, beta-lactamase reporter, 18 h; 530 nm emission.
Assay [20] has as its target Retinoic acid receptor RXR-alpha (Homo sapiens) (UniProt P19793). Described as above.

Tumor necrosis factor (Homo sapiens), sequence (P01375 whole entry, looked up): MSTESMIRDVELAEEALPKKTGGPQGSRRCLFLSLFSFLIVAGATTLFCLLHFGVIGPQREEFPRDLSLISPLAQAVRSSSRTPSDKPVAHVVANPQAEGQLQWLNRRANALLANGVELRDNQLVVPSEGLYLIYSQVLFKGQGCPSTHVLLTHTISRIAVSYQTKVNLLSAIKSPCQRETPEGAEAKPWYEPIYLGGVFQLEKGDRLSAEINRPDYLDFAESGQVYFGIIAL
Thyroid hormone receptor beta (Homo sapiens), sequence (P10828 whole entry, looked up): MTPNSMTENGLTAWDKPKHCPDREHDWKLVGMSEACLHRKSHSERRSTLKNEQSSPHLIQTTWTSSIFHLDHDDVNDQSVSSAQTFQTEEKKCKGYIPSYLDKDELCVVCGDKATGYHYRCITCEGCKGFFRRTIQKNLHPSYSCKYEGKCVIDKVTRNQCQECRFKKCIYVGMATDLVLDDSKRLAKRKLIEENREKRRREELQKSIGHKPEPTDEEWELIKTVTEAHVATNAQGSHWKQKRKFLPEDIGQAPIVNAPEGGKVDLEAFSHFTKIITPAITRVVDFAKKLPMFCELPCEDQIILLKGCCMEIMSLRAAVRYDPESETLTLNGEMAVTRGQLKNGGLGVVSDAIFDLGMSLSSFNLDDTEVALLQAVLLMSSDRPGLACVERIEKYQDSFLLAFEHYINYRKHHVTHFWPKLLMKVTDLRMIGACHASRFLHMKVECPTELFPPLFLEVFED
Nuclear receptor subfamily 1 group I member 2 (Rattus norvegicus), sequence (Q9R1A7 whole entry, looked up): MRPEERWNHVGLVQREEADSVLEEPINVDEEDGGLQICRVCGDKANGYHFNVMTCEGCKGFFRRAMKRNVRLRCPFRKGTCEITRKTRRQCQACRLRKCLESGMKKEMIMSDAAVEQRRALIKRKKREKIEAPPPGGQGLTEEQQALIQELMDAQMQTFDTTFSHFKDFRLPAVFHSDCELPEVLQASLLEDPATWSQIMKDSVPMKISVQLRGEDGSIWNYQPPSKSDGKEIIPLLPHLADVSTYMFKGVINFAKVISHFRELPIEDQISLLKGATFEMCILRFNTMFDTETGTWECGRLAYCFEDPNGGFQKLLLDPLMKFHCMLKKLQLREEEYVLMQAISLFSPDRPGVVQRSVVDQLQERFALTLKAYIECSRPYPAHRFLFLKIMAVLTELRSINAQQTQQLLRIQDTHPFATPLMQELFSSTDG
Retinoic acid receptor RXR-alpha (Homo sapiens), sequence (P19793 whole entry, looked up): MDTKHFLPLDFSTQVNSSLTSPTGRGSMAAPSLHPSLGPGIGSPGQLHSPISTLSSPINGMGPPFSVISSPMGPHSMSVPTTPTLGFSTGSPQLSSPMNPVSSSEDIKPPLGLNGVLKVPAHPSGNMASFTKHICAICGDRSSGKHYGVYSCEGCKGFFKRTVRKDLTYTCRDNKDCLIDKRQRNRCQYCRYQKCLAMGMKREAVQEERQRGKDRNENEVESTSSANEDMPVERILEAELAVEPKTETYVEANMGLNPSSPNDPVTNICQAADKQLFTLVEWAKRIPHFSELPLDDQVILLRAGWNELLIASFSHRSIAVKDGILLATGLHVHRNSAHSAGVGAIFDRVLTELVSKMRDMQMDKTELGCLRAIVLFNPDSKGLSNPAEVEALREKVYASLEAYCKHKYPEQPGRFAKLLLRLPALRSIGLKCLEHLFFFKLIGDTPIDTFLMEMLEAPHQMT
Cytochrome P450 3A4 (Homo sapiens), sequence (P08684 whole entry, looked up): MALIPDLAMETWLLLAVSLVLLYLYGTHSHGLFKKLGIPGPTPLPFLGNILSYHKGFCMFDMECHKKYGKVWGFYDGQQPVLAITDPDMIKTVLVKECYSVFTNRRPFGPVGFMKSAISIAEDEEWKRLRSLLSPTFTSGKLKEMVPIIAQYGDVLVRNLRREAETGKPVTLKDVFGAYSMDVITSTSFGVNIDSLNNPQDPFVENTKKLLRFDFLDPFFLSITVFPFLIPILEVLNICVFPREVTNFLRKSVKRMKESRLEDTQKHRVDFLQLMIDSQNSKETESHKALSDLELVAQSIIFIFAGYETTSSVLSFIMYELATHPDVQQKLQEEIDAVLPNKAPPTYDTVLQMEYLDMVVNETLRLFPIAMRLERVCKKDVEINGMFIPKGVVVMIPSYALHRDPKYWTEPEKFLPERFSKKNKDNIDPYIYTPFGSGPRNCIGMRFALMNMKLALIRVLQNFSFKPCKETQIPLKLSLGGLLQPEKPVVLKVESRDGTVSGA
Peroxisome proliferator-activated receptor gamma (Homo sapiens), sequence (P37231 whole entry, looked up): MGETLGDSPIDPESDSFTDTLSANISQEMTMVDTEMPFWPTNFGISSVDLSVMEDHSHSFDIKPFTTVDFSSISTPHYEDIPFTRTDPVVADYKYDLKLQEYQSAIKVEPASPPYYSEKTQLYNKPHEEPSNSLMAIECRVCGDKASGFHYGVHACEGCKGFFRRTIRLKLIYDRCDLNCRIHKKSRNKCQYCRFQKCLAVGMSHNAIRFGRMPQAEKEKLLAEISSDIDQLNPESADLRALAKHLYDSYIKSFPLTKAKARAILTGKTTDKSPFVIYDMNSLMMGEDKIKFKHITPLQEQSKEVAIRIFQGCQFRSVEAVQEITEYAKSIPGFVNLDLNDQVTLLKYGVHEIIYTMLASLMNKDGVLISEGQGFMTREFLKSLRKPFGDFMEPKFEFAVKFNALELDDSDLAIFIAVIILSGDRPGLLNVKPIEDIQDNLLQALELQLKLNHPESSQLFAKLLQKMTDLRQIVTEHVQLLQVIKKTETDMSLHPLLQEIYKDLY
Voltage-gated inwardly rectifying potassium channel KCNH2 (Homo sapiens), sequence (Q12809 whole entry, looked up): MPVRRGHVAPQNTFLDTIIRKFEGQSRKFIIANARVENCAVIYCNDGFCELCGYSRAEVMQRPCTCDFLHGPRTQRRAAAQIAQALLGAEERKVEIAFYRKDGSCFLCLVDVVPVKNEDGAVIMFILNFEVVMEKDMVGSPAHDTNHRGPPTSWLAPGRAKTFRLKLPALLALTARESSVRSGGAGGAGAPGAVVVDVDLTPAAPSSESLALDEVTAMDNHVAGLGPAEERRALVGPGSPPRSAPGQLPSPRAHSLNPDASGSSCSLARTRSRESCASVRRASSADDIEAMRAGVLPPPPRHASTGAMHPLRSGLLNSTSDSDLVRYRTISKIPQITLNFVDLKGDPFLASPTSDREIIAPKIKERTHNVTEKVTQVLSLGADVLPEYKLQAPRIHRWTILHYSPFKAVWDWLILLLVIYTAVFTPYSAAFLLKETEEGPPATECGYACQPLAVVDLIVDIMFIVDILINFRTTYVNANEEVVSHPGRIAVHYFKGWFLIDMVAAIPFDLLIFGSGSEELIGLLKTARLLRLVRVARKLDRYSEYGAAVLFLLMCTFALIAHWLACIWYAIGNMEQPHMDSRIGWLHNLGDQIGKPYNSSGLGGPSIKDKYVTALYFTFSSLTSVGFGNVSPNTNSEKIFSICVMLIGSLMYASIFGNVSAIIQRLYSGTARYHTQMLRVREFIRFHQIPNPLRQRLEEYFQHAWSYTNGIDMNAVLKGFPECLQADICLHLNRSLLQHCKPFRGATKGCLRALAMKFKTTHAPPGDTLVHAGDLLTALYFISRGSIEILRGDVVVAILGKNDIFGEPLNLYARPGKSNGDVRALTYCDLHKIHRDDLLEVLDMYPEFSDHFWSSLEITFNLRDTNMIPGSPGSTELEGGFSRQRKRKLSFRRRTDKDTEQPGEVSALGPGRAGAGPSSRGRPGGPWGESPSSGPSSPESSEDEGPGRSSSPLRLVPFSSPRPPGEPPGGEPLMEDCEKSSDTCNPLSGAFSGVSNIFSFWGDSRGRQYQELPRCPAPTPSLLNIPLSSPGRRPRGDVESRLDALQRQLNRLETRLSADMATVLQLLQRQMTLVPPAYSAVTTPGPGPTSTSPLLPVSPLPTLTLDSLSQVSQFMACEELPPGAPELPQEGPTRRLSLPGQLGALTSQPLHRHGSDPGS

Consider `COc1c2ccoc2cc2oc(=O)ccc12`, for which the Potency entry in [1], in assay [2], in assay [3], in [4], in assay [7] and in [9] was “inactive” each time. Moreover, the Potency entry in assay [10], in assay [13] and in assay [14] was “inactive” in each case. The call in assay [5], in [11] and in assay [16] was inactive. In addition, in [6], the activity change % (negative = inhibition) was 16.2% (inactive). In addition, the activation in assay [8] was 6.05% (inactive); in assay [12] it was 1.47% (inactive). In addition, the max response in [15] is 2.12% (inactive).
For `CCCCCCCCO`, the Potency entry in [17], in assay [1], in [3], in assay [4], in [7] and in [9] was “inactive” in each case. The Potency entry in assay [10], in assay [13] and in [14] was “inactive” each time. Further, the molecule was called inactive in assay [18], in assay [20], in [5], in assay [11] and in assay [16]. The max response in [19] is -1.34% and -17.2% and -8.68%; in assay [15], -3.47% (inactive) and -2.32% (inactive) and 2.37% (inactive). The activity change % (negative = inhibition) in assay [6] is -10.6% (inactive) and 5.6% (inactive) and -2.56% (inactive). Moreover, the activation in assay [8] is -2.87% (inactive) and -7.85% (inactive) and -0.202% (inactive); in assay [12], -0.529% (inactive) and -1.53% (inactive) and 2.03% (inactive).
Consider `ClCCCl`, for which the Potency result in [17], in assay [1], in assay [2], in assay [3], in assay [4] and in assay [7] was “inactive” throughout. The Potency result in [9], in assay [10], in assay [13] and in assay [14] was “inactive” throughout. In addition, the molecule was classed as inactive in assay [18], in assay [20], in [5], in [11] and in assay [16]. Besides, the max response in assay [19] is -4.78% and -12% and 1.75%; in assay [15], 1.44% (inactive) and 0.0885% (inactive) and 1.57% (inactive). Besides, the activity change % (negative = inhibition) in assay [6] was 4.14% (inactive) and 2.63% (inactive) and 8.67% (inactive). For the same molecule, the activation in [8] was 0.154% (inactive) and -1.95% (inactive) and -0.964% (inactive); in assay [12], 0.113% (inactive) and 1.25% (inactive) and 1.3% (inactive).
`COC(=O)CCCCC(=O)OC`: the Potency result in assay [17], in assay [1], in assay [2], in [4], in [7] and in assay [9] was “inactive” in each case. In addition, the Potency entry in [10], in assay [13] and in assay [14] was “inactive” in each case. The result in [18], in assay [20], in [5], in [11] and in assay [16] was inactive. Also, the max response is -8.22% and -17.2% and -16.7% in [19]; 5.4% (inactive) and -0.278% (inactive) and 0.834% (inactive) in assay [15]. Moreover, in [6], the activity change % (negative = inhibition) is 22.1% (inactive) and -0.698% (inactive) and -15.8% (inactive). The activation in assay [8] was -0.0209% (inactive) and -1.5% (inactive); in [12], 3.11% (inactive) and -1.77% (inactive) and 1.4% (inactive).
Consider `c1ccccc1`, for which the Potency entry in assay [17], in assay [1], in assay [2], in assay [3], in assay [4] and in [9] was “inactive” each time. The Potency entry in assay [10] and in [13] was “inactive” throughout. In addition, the molecule was called inactive in [18], in [5] and in assay [11]. Also, in assay [8], the activation is 0.891% (inactive) [middle of 4 runs].

Values taken from PubChem BioAssay (NCATS).
